Rows were chosen to be rich in hits. Some 12% of all compounds tested hit in one or more screens of this group.
BAZ2B block – BAZ2B (human) inhibition. 4.4% of 360,000 active. Q9UIF8. AlphaScreen BAZ2B-H3K14Ac peptide displacement. AID 504333. Potency, µM (series often up to 114 µM), usual class: inhibitors; note: nearly all actives have a fitted effect of over 60% in size
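BAZ2B 50 nM plus b-H3(5-23)K14Ac 50 nM, PBS pH 7.4/0.01% Tween-20, 30 min RT; compound added (max 110 uM), 30 min RT; streptavidin donor/Ni-chelate acceptor beads 10 ug/mL final, 20 min dark; AlphaScreen read.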
JMJD2A Tudor inh – JMJD2A Tudor domain (human) inhibition; O75164; AlphaScreen JMJD2A-Tudor / H3K4me3 peptide binding; Potency, µM (series often up to 114 µM), most hits filed as inhibitors; 4.4% of 390,000 active; note: nearly all actives have a fitted effect of over 50% in size
Target sequence (O75164 whole entry, looked up, the tested form may be a part): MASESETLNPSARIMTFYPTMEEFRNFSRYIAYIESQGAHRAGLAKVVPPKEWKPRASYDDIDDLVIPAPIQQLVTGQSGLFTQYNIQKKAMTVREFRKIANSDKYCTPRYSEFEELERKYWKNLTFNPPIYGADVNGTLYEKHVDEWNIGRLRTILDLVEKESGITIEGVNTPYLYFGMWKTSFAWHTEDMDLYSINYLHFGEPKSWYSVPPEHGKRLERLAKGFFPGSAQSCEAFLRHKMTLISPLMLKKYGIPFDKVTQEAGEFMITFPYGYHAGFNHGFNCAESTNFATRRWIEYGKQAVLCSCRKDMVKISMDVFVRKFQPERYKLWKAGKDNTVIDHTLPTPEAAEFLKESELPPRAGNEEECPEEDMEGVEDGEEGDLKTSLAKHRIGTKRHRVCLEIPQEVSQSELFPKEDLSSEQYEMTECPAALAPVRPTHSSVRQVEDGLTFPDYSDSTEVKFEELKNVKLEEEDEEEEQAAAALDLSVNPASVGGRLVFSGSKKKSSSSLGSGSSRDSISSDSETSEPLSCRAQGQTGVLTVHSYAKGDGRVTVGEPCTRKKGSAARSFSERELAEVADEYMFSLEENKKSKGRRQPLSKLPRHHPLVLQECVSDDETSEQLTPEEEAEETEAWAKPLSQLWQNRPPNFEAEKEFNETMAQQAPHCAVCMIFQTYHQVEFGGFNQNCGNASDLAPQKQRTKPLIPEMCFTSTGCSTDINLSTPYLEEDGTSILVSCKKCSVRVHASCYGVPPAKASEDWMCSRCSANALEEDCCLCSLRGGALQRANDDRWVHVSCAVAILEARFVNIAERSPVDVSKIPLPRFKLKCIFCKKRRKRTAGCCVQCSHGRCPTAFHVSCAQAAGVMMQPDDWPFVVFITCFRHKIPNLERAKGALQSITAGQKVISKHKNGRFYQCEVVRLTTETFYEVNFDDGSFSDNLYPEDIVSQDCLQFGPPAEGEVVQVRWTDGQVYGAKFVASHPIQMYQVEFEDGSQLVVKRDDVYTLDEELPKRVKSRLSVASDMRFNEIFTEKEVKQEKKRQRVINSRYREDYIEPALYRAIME
Sfp inh – inhibitors of Bacillus subtilis Sfp phosphopantetheinyl transferase | 3.5% of 310,000 active | Biochemical Sfp PPTase activity, qHTS | AID 1490 | Potency, µM, usual class: inhibitors;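 note: the enzyme is Sfp with the accession as filed and its product quenches rhodamine fluorescence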
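Step 1, compound plus 15 nM Sfp-PPTase, 15 min, room temperature. Step 2, add rhodamine-CoA (5 uM) and BHQ-2-YbbR (12.5 uM). Step 3, read 525/598 nm fluorescence at 0 and 30 min.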
HP1b binding inh – HP1-beta chromodomain-methylated histone interaction inhibition. P83916. AlphaScreen HP1-beta / biotin-H3K9me3 peptide binding. Potency, µM (doses to about 114 µM), actives largely listed as inhibitors. 0.56% of 390,000 active. AID 540317; note: nearly all actives have a fitted effect of over 70% in size
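Compound inhibition of the preformed complex between 50 nM HP1-beta and 50 nM biotinylated H3K9me3 peptide was read by AlphaScreen. Buffer was PBS pH 7.4 with 0.01% Tween-20. Incubations ran 30 min at room temperature, with 10 ug/mL donor/acceptor beads.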
G9a inh – inhibitors of human histone lysine methyltransferase G9a | Q96KQ7 | Potency, µM (doses to about 102 µM), hits mostly inhibitors | AID 504332 | G9a H3K9 monomethylation, AlphaScreen, 2 h | 8.8% of 350,000 active; note: nearly all actives have a fitted effect of over 75% in size
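Methyltransferase reactions run at room temperature for 2 h (20 nM enzyme, 500 nM biotin-H3K9 peptide, 20 uM SAM) after a 15 min compound preincubation; product detected by AlphaScreen beads and anti-H3K9me1 antibody.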
Of the large screens only hits and unclear results are named; the others gave an inactive call. Calls come from the whole dose curve; as a rule, active = well fitted curve in the direction sought with a large enough effect; inconclusive = small, poorly fitted or top-dose-only effect, or another doubt; inactive = no such curve, though single readings can be large; an effect the other way counts as inactive or inconclusive.

Cc1ccc(OCc2n[nH]c(=S)n2-c2ccc(Cl)cc2)cc1	JMJD2A Tudor inh inconclusive, G9a inh 3.2µM
Cc1cc(C)n(-c2c(F)c(F)c(CN3CCOCC3)c(F)c2F)n1	none
O=C1CNC(=O)/C1=C/c1ccccc1	none
COc1ccccc1CNC(=O)[C@H](Cc1c[nH]c2ccccc12)NC(=O)[C@@H]1Cc2ccccc2CN1	BAZ2B block inconclusive, G9a inh 13µM
CC(C)(C)CC(=O)Nc1ccc(C(N)=O)cc1	none
Cc1cc(-c2n[nH]c(=S)n2-c2ccc(F)cc2)nn1C	JMJD2A Tudor inh 25.1µM, G9a inh inconclusive
CCc1cccc(CC)c1NC(=O)COC(=O)c1cccc(S(=O)(=O)N2CCc3ccccc3C2)c1	none
O=C1NC(=S)N/C1=C/c1cccc([N+](=O)[O-])c1	none
COc1ccc(CCNCCN2CCOCC2)cc1	BAZ2B block 25.1µM, JMJD2A Tudor inh 20µM, Sfp inh inconclusive, HP1b binding inh inconclusive, G9a inh 3.55µM
CCCN1C/C(=C/c2cccc([N+](=O)[O-])c2)C(=O)/C(=C/c2cccc([N+](=O)[O-])c2)C1	BAZ2B block inconclusive, G9a inh inconclusive
CN(N=O)C(=O)N[C@H]1[C@@H](O)[C@H](O)[C@H](CO)O[C@@H]1O	none (no result: BAZ2B block, JMJD2A Tudor inh, HP1b binding inh)
CC1CCN2c3cc(Cl)ccc3CC3(C(=O)OC(C)(C)OC3=O)C2C1 (centres undefined)	none (no result: BAZ2B block, Sfp inh, G9a inh)
CC1(C)Cc2c(sc(NC(=O)c3ccccc3)c2C(=O)O)CO1	G9a inh 44.7µM
COCCNC(=S)N/N=C/c1c2ccccc2cc2ccccc12	G9a inh 79µM
CCOc1cc(/C=N/NC(=O)C(=O)NC2CC2)cc(Br)c1O	G9a inh 8.91µM
COc1ccc(NC(=O)C(NC(C)=O)C(=O)NCc2ccc(F)cc2)cc1 (centres undefined)	none
c1ccc(SCCc2ccncc2)cc1	none
COC(=O)CN(c1ccccc1F)S(=O)(=O)c1ccccc1	none
CN(C)c1nc(Cl)nc(NCCOc2ccccc2)n1	none
Cc1ccc(S(=O)(=O)c2nc(-c3ccccc3)oc2NCCN2CCOCC2)cc1	G9a inh inconclusive
O=C(Cc1ccccc1)NCC(=O)N1CCc2ccccc2C1	none
O=C(NC(=S)Nn1cnnc1)c1ccccc1Cl	BAZ2B block inconclusive, Sfp inh 40µM, G9a inh 14µM
COc1cccc(C2c3c(ncn(-c4cccc(C#N)c4)c3=N)Oc3ccc4ccccc4c32)c1 (centres undefined)	JMJD2A Tudor inh 79µM (no result: BAZ2B block, Sfp inh, HP1b binding inh, G9a inh)
COc1ccc(N2CCN(C(=O)c3cnc(N4CCCC4)nc3C)CC2)cc1	none (no result: Sfp inh)
Cc1ccc(/C=N\NC(=O)Cn2nnc3ccccc32)o1	Sfp inh inconclusive, G9a inh 89µM
CCN=C1S/C(=C/c2ccc(-c3ccc(Cl)cc3C(=O)O)o2)C(=O)N1CC	BAZ2B block inconclusive, G9a inh 45µM
CCCCC(Sc1nc(N)c(NC(=O)c2ccc(OC)cc2)c(=O)[nH]1)C(=O)O (centres undefined)	BAZ2B block inconclusive
Cc1nc2ncnn2c(N2CCN(C(c3ccccc3)c3ccccc3)CC2)c1C	BAZ2B block inconclusive, JMJD2A Tudor inh inconclusive, Sfp inh 79µM, G9a inh inconclusive
CN1C(=O)N(CC(=O)N2CCN(S(=O)(=O)c3ccc(Cl)s3)CC2)C(=O)C12CCCCC2	G9a inh inconclusive (no result: Sfp inh)
COc1ccc(C(=O)Nc2ccc3c(c2)n(C)c(=O)n3C)cc1OC	BAZ2B block 56.2µM
O=C(OCc1ccccc1)c1ccccc1	none (no result: BAZ2B block)
COC(=O)c1ccc2c(c1)N(C)S(=O)(=O)c1cnc(SCC(=O)C(C)(C)C)nc1-2	G9a inh 5µM
CCN(CC)c1ccc(N)cc1	BAZ2B block 32µM, JMJD2A Tudor inh 18µM, HP1b binding inh 13µM (no result: Sfp inh)
Cc1ccc(OCC(=O)NCCCNC(=O)COc2ccc(C)cc2)cc1	G9a inh 35µM
CCOC(=O)c1c(-c2ccc(C)o2)csc1NC(=O)CSc1ncn[nH]1	BAZ2B block inconclusive, JMJD2A Tudor inh inconclusive, Sfp inh 28µM, G9a inh inconclusive
O=C(O)CC1S/C(=N/N=C/c2ccccn2)NC1=O (centres undefined)	BAZ2B block 44.7µM, JMJD2A Tudor inh 79.4µM
COc1ccc2c(c1)c(C(O)CN1CCC(Cc3ccccc3)CC1)c(C)n2C (centres undefined)	BAZ2B block 35µM, JMJD2A Tudor inh 28µM, HP1b binding inh inconclusive, G9a inh inconclusive
Cc1cc(N2CCN(C)CC2)ccc1NC(=O)c1ccc(-c2ccc(Cl)cc2)o1	BAZ2B block 35.5µM, JMJD2A Tudor inh 39.8µM, HP1b binding inh inconclusive, G9a inh 31.6µM (no result: Sfp inh)
COc1ccc(OC(C)C(=O)N(C)Cc2nc(-c3ccccc3)no2)cc1 (centres undefined)	none
O=C(O)CC1=C(O)C(=O)N(c2ccccc2)C1c1ccc(Br)cc1 (centres undefined)	none
CCCCCCCCN=C1NC(=O)CS1	G9a inh 22µM
CN(C)CCCNCC(=O)c1c(-c2ccccc2)n(C)c2ccccc12	JMJD2A Tudor inh 4.47µM, Sfp inh 39.8µM, HP1b binding inh inconclusive
CNC(=S)N/N=C/c1c2ccccc2c(Cl)c2ccccc12	G9a inh 18µM
O=[N+]([O-])c1cccc(N=NN(CCO)c2cccc([N+](=O)[O-])c2)c1	G9a inh inconclusive
c1ccc(CCNCC2COc3ccccc3O2)cc1 (centres undefined)	none
Nc1ccc(C(=O)N/N=C/c2ccc(N3CCOCC3)s2)cc1	none (no result: BAZ2B block, Sfp inh, G9a inh)
Cc1ccc(NC(=O)Cn2cnc3c(oc4nc5c(cc43)COC(C)(C)C5)c2=O)cc1	none
N#C/C(=C\c1ccc(O)c(O)c1)C(=O)N1CCCC1	JMJD2A Tudor inh inconclusive, Sfp inh 63µM, G9a inh 13µM (no result: BAZ2B block)
Cc1cc(C(=O)NCCN2C(=O)S/C(=C\c3cccs3)C2=O)ccc1[N+](=O)[O-]	Sfp inh 35µM
Cc1noc(C)c1COC(=O)c1ccc2c(c1)S(=O)(=O)c1ccccc1C2=O	BAZ2B block inconclusive, G9a inh 32µM
NC(=O)NC(=O)CC1S/C(=N/N=C2\CSC(=O)N2)NC1=O (centres undefined)	BAZ2B block 3.2µM, JMJD2A Tudor inh 8.9µM, Sfp inh 11µM, G9a inh 0.79µM
O=C(NC(=S)Nc1cccc(Cl)c1N1CCCCC1)c1ccco1	BAZ2B block inconclusive

High-throughput results from PubChem.
